# Data as given in PubChem BioAssay AID2320 (National Center for Advancing Translational Sciences (NCATS), 2010).
# Records with an inconclusive call do not appear. Values without a mark were called inactive. Active and inactive are the calls of the source. Calls come from the whole dose curve.
# Test: A qHTS for Small Molecule Inhibitors of Shiga Toxin (Confirmatory); note: nearly all actives have a fitted effect of over 75% in size; for activity, positive = inhibition of toxin: 0% is about no effect
# Details: Cell-based Shiga toxin protection reporter assay; series mostly up to 38.3 µM; activity, positive = inhibition of toxin: at the top concentration
# Potency is the fitted concentration of half-maximal effect.
Compound,"activity, positive = inhibition of toxin [%]",Potency
NS(=O)(=O)c1ccc(CCNC(=O)c2ccc(NC3=NC4CS(=O)(=O)CC4S3)cc2)cc1 (stereo not drawn),25.9,
CSc1nc(SCCO)c2sc3nc(-c4ccco4)c4c(c3c2n1)CC(C)(C)OC4,24.5,
Cc1ccc(OCC(=O)NNC(=O)CCC(=O)Nc2ccc(C)cc2C)cc1,19.3,
O=C(NCCc1c[nH]c2ccccc12)C(F)(F)F,-21.6,
O=C(Cn1cnc2cc([N+](=O)[O-])ccc2c1=O)NCc1ccc(Cl)cc1,-17.9,
CC(C)(C)C1CCC(C(=O)OCC(=O)c2ccc[nH]2)CC1 (stereo not drawn),,2.52 µM (active)
CC(=O)c1ccc(NC(=O)C(C)Sc2nnc(C3CCCCC3)o2)cc1 (stereo not drawn),-2.82,
CNC(=O)c1cccn(Cc2ccc(C(F)(F)F)cc2)c1=O,,0.1 µM (active)
CCOc1ccccc1NC(=O)CCS(=O)(=O)c1cccs1,-34.2,
OC1C[N+]2(CCCCC2)C1,-28.4,
COc1ccc(NC(=O)c2cccnc2Nc2ccc(OC)cc2)cc1,49.4,
CCOC(=O)C1(CCCc2ccccc2)CCN(C(=O)CCn2cncn2)CC1,14.8,
Cc1cnc(NC(=O)c2ccc(-c3nc4ccccc4s3)o2)s1,,17.9 µM (active)
CC(OC(=O)c1ccc2c(=O)n3c(nc2c1)CCC3)C(N)=O (stereo not drawn),-47.4,
CSc1nc(C)c2cc(C)oc2n1,-1.75,
COc1ccccc1C(=O)Nc1nnc(SCC(=O)Nc2ccc3c(c2)oc2ccccc23)s1,,3.18 µM (active)
CCOC(=O)c1c(C)[nH]c(C2=NNC(=NC3CC3)SC2)c1C,,0.0449 µM (active)
COc1ccc(C(=O)Nc2ccccc2C(=O)NCc2ccco2)cc1,,5.65 µM (active)
COCCCNC(=O)c1cn(C)c(=O)c2c1c1ccccc1n2C,-30.2,

Compound,"activity, positive = inhibition of toxin [%]",Potency
COc1ccccc1-n1cnnc1SCC(=O)Nc1ccccc1,,22.5 µM (active)
N#Cc1cc2c(nc1SCC(=O)Nc1cc(Cl)ccc1Cl)C1CCN2CC1,,12.6 µM (active)
N=c1c(S(=O)(=O)c2ccc(Cl)cc2)cc2c(=O)n3ccccc3nc2n1C1CCCCC1,-11.7,
Cc1cccc(N2CCN(C(=O)Cc3ccc(Br)cc3)CC2)c1C,,14.2 µM (active)
O=C(/C=C/Nc1ccc(F)cc1F)c1ccco1,,0.225 µM (active)
CCOC(=O)c1cnc2c(-c3cccc(Br)c3)cnn2c1C,,3.56 µM (active)
Cc1cc(Cl)ccc1NC(=O)CN1CCC(C(O)(c2ccccc2)c2ccccc2)CC1,-5.9,
O=C(COc1ncnc2ccccc12)NCCC1=CCCCC1,11.9,
COc1ccccc1NC(=O)Nc1cc(F)ccc1F,,20 µM (active)
NS(=O)(=O)c1cc(C(=O)NCC2CCCCC2)ccc1Cl,1.11,
COc1ccc2nc(SCC(=O)Nc3ccc4c(c3)CCC4)[nH]c2c1,41.5,
Cc1cc(C)c2c(n1)SCC(=O)N2CC(=O)Nc1ccc(C)c(C)c1,,0.449 µM (active)
Cc1ccc(NC(=S)c2nc3ccccc3s2)cc1,,0.895 µM (active)
Nc1nc(-c2nn(Cc3ccccc3F)c3ncccc23)ncc1C1CC1,13.7,
CSc1ccc(/C=C/C(=O)N2CCN(c3ccccn3)CC2)cc1,-0.0265,
CCOc1ncccc1C(=O)Nc1c(C)n(C)n(-c2ccccc2)c1=O,-36,
NC(=O)C1CCN(C(=O)C2c3ccccc3C(=O)N3CCc4ccccc4C23)CC1 (stereo not drawn),-53.8,
Cc1cc(N/C=C\c2nnnn2-c2ccccc2)no1,,22.5 µM (active)
COC(=O)c1ccc(C)c(NC(=O)CCSc2ccc(Cl)cc2)c1,-30.1,
